PubChem BioAssay (NCATS)
Records with an inconclusive call do not appear. A call without a number means that no potency is given here. Activity calls are given as the source filed them. Calls come from the whole dose curve; tested in HEK293 reporter line.

Assay: qHTS for Inhibitors of the Functional Ribonucleoprotein Complex (vRNP) of Lassa (LASV) Arenavirus: LASV Primary Screen - GLuc reporter signal (AID 1347082); note: nearly all actives have a fitted effect of over 60% in size
Details: LASV minigenome vRNP, Gaussia luciferase reporter; series mostly up to 57.5 µM
Potency is the fitted concentration of half-maximal effect.

Row | Structure (SMILES) | Potency
1 | C[C@@H](N)C1CCC(C(=O)Nc2ccncc2)CC1 (some centres not stated) | inactive
2 | C=CCn1c(=O)c2cnc(Nc3ccc(N4CCN(C)CC4)cc3)nc2n1-c1cccc(C(C)(C)O)n1 | 685 nM (active)
3 | C[C@@H](O[C@H]1OCCN(Cc2n[nH]c(=O)[nH]2)[C@@H]1c1ccc(F)cc1)c1cc(C(F)(F)F)cc(C(F)(F)F)c1 | inactive
4 | CCn1cc(C(=O)O)c(=O)c2cc3c(cc21)OCO3 | inactive
5 | COc1ccc2c(c1)CC[C@H]1[C@@H]2CC[C@]2(C)[C@@H](NCCCCCCN3C(=O)C=CC3=O)CC[C@H]12 | inactive
6 | NCCO | inactive
7 | CCCCCN(CCC12CC3CC(CC(C3)C1)C2)C(=O)NCCCc1ccncc1 | inactive
8 | N[C@H]1C(O)O[C@H](CO)[C@@H](O)[C@@H]1O (some centres not stated) | inactive
9 | O=C(NO)c1ccccc1 | inactive
10 | Cc1[nH]nc2ccc(-c3cncc(OC[C@@H](N)Cc4ccccc4)c3)cc12 | 432 nM (active)
11 | Cc1cn(-c2cc(NC(=O)c3ccc(C)c(Nc4nccc(-c5cccnc5)n4)c3)cc(C(F)(F)F)c2)cn1 | inactive
12 | O=C(O)c1ccc2cc(-c3ccc(O)c(C45CC6CC(CC(C6)C4)C5)c3)ccc2c1 | inactive
13 | Clc1ccccc1CN1CCc2sccc2C1 | inactive
14 | NC(=O)c1ccc(I)c([N+](=O)[O-])c1 | inactive
15 | C[N+]1(C)C2CC(OC(=O)[C@H](CO)c3ccccc3)CC1C1OC12 (some centres not stated) | inactive
16 | O=[N+]([O-])c1cccc(S(=O)(=O)NCCNS(=O)(=O)c2cccc([N+](=O)[O-])c2)c1 | inactive
17 | N#C/C(=C1\SCC(c2ccccc2Cl)S1)n1ccnc1 (configuration not stated) | inactive
